Sfp inh = inhibitors of Bacillus subtilis Sfp phosphopantetheinyl transferase; Q9F4F7; AID 1490; Potency, µM, for the others: largest response in the series, negative = inhibition, usual class: inhibitors; Biochemical Sfp PPTase activity, qHTS; hit rate 3.5% among 310,000;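 also: the enzyme is Sfp with the accession as filed and its product quenches rhodamine fluorescence; 0% = enzyme reaction without inhibitor and -100% = no enzyme wells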
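After 15 min at room temperature with compound, 15 nM Sfp received 5 uM rhodamine-CoA plus 12.5 uM BHQ-2-ybbR (50 mM Hepes pH 7.6, 10 mM MgCl2). Rate came from the fluorescence difference over 30 min, ex 525/em 598 nm.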
G9a block = G9a (human) methyltransferase inhibition; G9a H3K9 monomethylation, AlphaScreen, 2 h; Potency, µM (highest dose often 102 µM), inactives show at the highest dose activity, negative = inhibition, usual class: inhibitors; hit rate 8.8% among 350,000; AID 504332; also: % is scaled to controls: 0 for no effect and ±100 for the full control effect; nearly all actives have a fitted effect of over 75% in size
Target sequence (Q96KQ7 913-1193 limits assumed): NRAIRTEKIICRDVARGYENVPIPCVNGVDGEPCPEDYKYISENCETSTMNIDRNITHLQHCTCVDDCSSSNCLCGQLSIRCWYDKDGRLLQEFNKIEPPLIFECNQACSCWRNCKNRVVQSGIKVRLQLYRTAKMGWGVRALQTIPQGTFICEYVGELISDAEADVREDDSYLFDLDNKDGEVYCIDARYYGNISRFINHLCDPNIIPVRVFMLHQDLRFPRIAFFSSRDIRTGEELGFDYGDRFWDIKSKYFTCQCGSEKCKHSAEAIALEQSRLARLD
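AlphaScreen read-out: biotin-H3K9 peptide (500 nM) methylation by 20 nM enzyme with 20 uM SAM, 2 h at room temperature after 15 min compound preincubation; anti-monomethyl H3K9 antibody plus donor/acceptor beads, 10 min dark.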
JMJD2A Tudor = blocks the human JMJD2A Tudor domain. O75164. AlphaScreen JMJD2A-Tudor / H3K4me3 peptide binding. Potency, µM (top dose mostly 114 µM), for the others: top-dose activity change, negative = inhibition, usual class: inhibitors. hit rate 4.4% among 390,000; also: % is scaled to controls: 0 for no effect and ±100 for the full control effect; nearly all actives have a fitted effect of over 50% in size
HP1b chromo inh = HP1-beta chromodomain-methylated histone interaction inhibition; hit rate 0.56% among 390,000; AID 540317; Potency, µM (highest dose often 114 µM), inactives show at the highest dose activity change, negative = inhibition, usual class: inhibitors; AlphaScreen HP1-beta / biotin-H3K9me3 peptide binding; P83916; also: nearly all actives have a fitted effect of over 70% in size
Target sequence (P83916 whole entry, looked up): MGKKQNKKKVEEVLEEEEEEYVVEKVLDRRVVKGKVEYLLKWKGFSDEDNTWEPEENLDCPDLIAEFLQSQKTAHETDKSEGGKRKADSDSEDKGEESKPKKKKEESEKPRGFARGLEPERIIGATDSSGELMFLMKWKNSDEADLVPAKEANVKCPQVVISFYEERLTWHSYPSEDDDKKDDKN
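Compound inhibition of the preformed complex between 50 nM HP1-beta and 50 nM biotinylated H3K9me3 peptide was read by AlphaScreen. Buffer was PBS pH 7.4 with 0.01% Tween-20. Incubations ran 30 min at room temperature, with 10 ug/mL donor/acceptor beads.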
L3MBTL1 block = blocks human L3MBTL1; hit rate 0.66% among 230,000; Potency, µM (highest dose often 57.1 µM), for the others: at the highest dose activity, negative = inhibition, hits mostly inhibitors; AID 485360; AlphaScreen L3MBTL1–H3K9me1 peptide binding; Q9Y468; also: % is scaled to controls: 0 for no effect and ±100 for the full control effect; nearly all actives have a fitted effect of over 60% in size
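L3MBTL1 50 nM + b-AHA-H3(1-15)K9me1 75 nM, 30 min RT; compound added, 30 min RT; streptavidin donor/Ni-chelate acceptor beads 10 ug/mL each final, 30 min RT dark; AlphaScreen read.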
BAZ2B block = blocks human BAZ2B | AID 504333 | AlphaScreen BAZ2B-H3K14Ac peptide displacement | Q9UIF8 | hit rate 4.4% among 360,000 | Potency, µM (series often up to 114 µM), for inactives: top-dose activity change, negative = inhibition, most hits filed as inhibitors; also: % is scaled to controls: 0 for no effect and ±100 for the full control effect; nearly all actives have a fitted effect of over 60% in size
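BAZ2B (50 nM) with biotin-H3(5-23)K14Ac peptide (50 nM) in PBS pH 7.4, 0.01% Tween-20, preformed 30 min, then compound 30 min at room temperature; top concentration 110uM. AlphaScreen streptavidin donor/nickel chelate acceptor beads (10 ug/mL final), 20 min dark, signal read.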
* = called active by the depositor; ? = inconclusive; . = not tested or not shown; ! = not active in a repeat; [ ] = another dose, or the depositor's remark. Rows were chosen to be rich in hits. Some 12% of all compounds tested hit in one or more screens of this group. Calls follow the shape of the dose curve; as a rule, active = well fitted curve in the direction sought with a large enough effect; inconclusive = small, poorly fitted or top-dose-only effect, or another doubt; inactive = no such curve, though single readings can be large; an effect the other way counts as inactive or inconclusive. Potency is read from the fitted curve at half-maximal effect.

SMILES | Sfp inh | G9a block | JMJD2A Tudor | HP1b chromo inh | L3MBTL1 block | BAZ2B block
COc1cccc(N2C(=O)CSC23C(=O)N(CC(=O)Nc2cc(C)ccc2C)c2ccccc23)c1 (stereo not drawn) | . | -19.9%[59 µM] | -2.9% | 21.8% | . | 8.4%[57.1 µM]
O=C(NCC1CCCCC1)c1ccc(=O)[nH]c1 | 10.9% | 44.7µM* | -2.7% | -0.3% | . | -3.1%
Cc1ccc(NC(=O)C2CCN(c3ncccn3)CC2)cc1F | . | -5.4%[59 µM] | -12.3% | 27.5% | . | 0.6%
Cc1ccc(C(C2=C(O)CC(C)(C)CC2=O)C2C(=O)CC(C)(C)CC2=O)o1 (stereo not drawn) | -18.3% | 25.1µM* | -8.0% | 61.5% | 1.6% | -30.7%
COc1ccc(Cl)cc1NC(=O)CCN1C(=O)c2ccccc2Sc2ncccc21 | . | -7.1%[59 µM] | -24.2% | -3.5% | . | -8.0%
O=C(CN1C(=O)NC2(CCCC2)C1=O)Nc1cc(C(F)(F)F)ccc1N1CCCCC1 | . | 44.7µM* | -14.2% | 15.9% | -7.7% | 3.9%
COc1ccc(Cl)cc1NC(=O)Cn1nc(Cc2ccncc2)c2ccccc2c1=O | . | -38.5%[59 µM] | -17.9% | 80.0% | . | -21.2%
CCc1ccc(C2CC(c3ccccc3Cl)Nc3nc(N)nn32)cc1 (stereo not drawn) | -4.6% | 11.2µM* | -26.1% | 31.5% | -12.7% | -12.7%
Cc1nonc1C(=O)N1CCCC(Nc2ccc(C(C)C)cc2)C1 (stereo not drawn) | 10.5% | 35.5µM* | -16.9% | 29.3% | . | ?
CCN(CC)S(=O)(=O)c1cc(NC(=O)c2ccccc2OCc2c(C)noc2C)ccc1C | . | . | 89.1µM* | 26.5% | . | .
Cc1ccc(O)c(C2=NNC(O)(C(F)(F)F)C2)c1 (stereo not drawn) | 23.2% | 56.2µM* | -12.6% | 23.1% | . | 10.9%
CSc1ccccc1C(=O)Nc1cc(C)ccc1C | 13.3% | 39.8µM* | -11.1% | 22.1% | -5.3% | -2.4%
Cc1ccc(/C=C2\SC(=S)N(/N=C/c3cc([N+](=O)[O-])ccc3O)C2=O)o1 | 25.1µM* | 6.31µM* | 56.2µM* | 44.7µM* | . | 11.2µM*
CCCCc1nn2c(=O)cc(COC(=O)CNC(=O)c3ccccc3C)nc2s1 | . | 25.7%[59 µM] | -10.7% | 7.8% | . | -28.2%
CCC1C/C(=C/c2ccco2)C(=O)/C(=C/c2ccco2)C1 (stereo not drawn) | 31.6µM* | 31.6µM* | . | . | 31.6µM* | 28.2µM*
CC(=O)c1cccc(N2Cc3ccccc3C2=NC(=O)CCl)c1 | ? | 31.6µM* | 35.5µM* | 2.5% | 7.3%[11.4 µM] | -35.4%
Cc1cc2nc3c(=O)[nH]c(=S)[nH]c3nc2cc1NC(=O)C(F)(F)F | 79.4µM* | 28.2µM* | -10.3% | 11.4% | . | -38.2%
O=C(/C=C/c1ccc(O)cc1)OC[C@H]1O[C@@H](Oc2c(-c3ccc(O)cc3)oc3cc(O)cc(O)c3c2=O)[C@H](O)[C@@H](O)[C@@H]1O | 2.1% | . | . | . | . | .
CCCCOc1cccc(C(=O)NC(=S)Nc2cccnc2)c1 | -3.3% | ? | -22.9% | -12.4% | -5.3% | -36.6%
Cc1noc(NS(=O)(=O)c2ccc(NC(=O)CSc3nc4ccccc4s3)cc2)c1C | 50.1µM* | 8.91µM* | ? | -31.0% | -11.9% | -15.3%
O=C(CCn1c(=O)c2cccn2c2cccnc21)N1CCN(c2cccc(Cl)c2)CC1 | 7.3% | ? | 15.8µM*! | -15.3% | . | -31.7%
Cc1ccc(OCC(=O)N(Cc2ccco2)c2ccccn2)cc1 | . | 1.5%[59 µM] | -5.6% | 43.6% | . | -2.8%
CC1=C(C(=O)O)N2C(=O)[C@@H](NC(=O)[C@H](N)c3ccc(O)cc3)[C@H]2SC1 | . | . | -20.0% | 3.3% | . | .
O=C(Nc1ccc(-c2cn3c(n2)SCC3)cc1)c1ccc2c(c1)OCO2 | 14.2% | 3.7% | -2.5% | 20.8% | -5.9% | -12.9%
CCCCn1nnnc1NCc1ccc(N2CCCC2)cc1 | -19.8% | -39.7%[12.7 µM] | ? | -19.0% | -9.2% | ?
SMILES | Sfp inh | G9a block | JMJD2A Tudor | HP1b chromo inh | L3MBTL1 block | BAZ2B block
COc1ccc2c(c1)Cc1sc(NC(=O)c3cccc(F)c3)nc1-2 | . | 0.0%[59 µM] | -18.9% | -9.7% | . | -3.4%
COc1cccc(CNC(=O)CSc2nc3ccccc3nc2Cc2ccccc2)c1 | . | 7.8%[59 µM] | -21.1% | 12.9%[57 µM] | . | 5.0%
Cc1cccc(N(CC(=O)N2CCc3ccccc3C2)S(C)(=O)=O)c1C | 3.5% | 0.0%[0.501 µM] | -9.0% | 39.2% | -4.2%[2.29 µM] | 0.1%
CC(/C=C1\SC(=S)N(NC(=O)c2cccc(O)c2)C1=O)=C\c1ccccc1 | ? | 8.91µM* | 22.4µM* | ? | -23.0% | 11.2µM*
CCOC(=O)c1c(N)sc(C(=O)N2CCCC(C(N)=O)C2)c1C (stereo not drawn) | . | . | 4.5% | 44.8% | . | .
O=C(Cn1c(=O)n(Cc2ccc3c(c2)OCO3)c(=O)c2oc3ccccc3c21)Nc1ccccc1 | . | -5.4%[59 µM] | -19.0% | 3.2% | . | -36.0%
COc1cccc(OC)c1C1=Nn2c(nnc2-c2ccccc2O)SC1 | 6.3% | . | -12.4% | . | . | .
CC(C)c1ccc2c(c1)CC[C@@H]1[C@@](C)(CN)CCC[C@]21C | -8.2% | . | . | . | . | .
NC(=S)N/N=C/c1ccc(-c2ccccc2)o1 | 3.6% | 6.31µM* | -35.5% | 14.1% | -5.6% | ?
CC(=O)c1c(N=CN(C)C)nc(C)nc1-c1ccccc1 | 14.9% | 18.9% | 0.7% | 25.7% | -3.2% | -1.2%
Cn1c(=O)c(C(=O)COC(=O)c2cc(C(F)(F)F)nc3c(C(F)(F)F)cccc23)c(N)n(CC2CC2)c1=O | 10.6% | 50.1µM* | . | . | 0.1% | -38.7%
COC(=O)CSc1nc2cc3c(cc2cc1C)OCO3 | -6.2% | ? | 7.7% | 119.6% | 6.0% | -4.7%
Cc1cc(NC(=O)CN2CCN(c3ncccn3)CC2)no1 | -18.1% | 8.91µM* | 20µM* | ? | 7.3% | 56.2µM*
COC(=O)c1ccc(N/N=C/c2cc([N+](=O)[O-])cc(OC)c2O)cc1 | -15.0% | ? | -18.2% | 29.0% | -14.9% | -16.0%
Brc1ccc(C=Nc2ccc(Nc3ccccc3)cc2)s1 | 56.2µM* | 8.91µM* | 28.2µM* | ? | ? | 39.8µM*
O=C1C(=Cc2ccco2)C(=O)c2ccccc21 | -25.1% | 12.6µM* | ? | -15.6% | ? | ?
O=C(NCc1ccco1)C1CC(c2ccccc2O)=NO1 (stereo not drawn) | -26.0% | . | ? | 1.8% | -6.9% | 79.4µM*
CCOc1ccc(-n2c(=O)c3c4c(sc3n(Cc3cccc(C)c3)c2=O)CCCC4)cc1 | . | 1.5%[59 µM] | 8.2% | 42.3% | . | 0.4%
COc1ccc(Cl)cc1NC(=S)NCCc1c[nH]c2ccccc12 | 18.4% | ? | 50.1µM* | -22.9% | -18.3% | 39.8µM*
CCCCOc1ccc(C2/C(=C(/O)c3ccc4c(c3)CC(C)O4)C(=O)C(=O)N2CCCN2CCOCC2)cc1OC (stereo not drawn) | 5.5% | 56.2µM* | ? | 11.1% | . | -20.2%
